According to PubChem BioAssay (NCI):
About 83,000 compounds went through this panel and 20% of them were active in at least one assay; those are over-represented in the sample as a whole.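 Cell lines were cultured in 96-well plates, exposed to a single compound concentration, and assessed for percent growth 48 hours later.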 Activity calls are given as the source filed them. How the source made its calls: active means growth percent below 10; inactive means the rest.

The compounds below were run on SF-295 CNS (assay: NCI-60 one-dose screen, 48 h (100 = growth as untreated, 0 = no growth, -100 = all killed)). Conditions: 10 µM unless noted.

Row | Structure (SMILES) | growth
1 | CS(=O)(=O)c1ccc(-c2nn(-c3ccccc3)cc2/C=C/C(=O)c2ccc(Br)cc2)cc1 | 104% (inactive)
2 | O=C(NCCCNc1cc(-c2cn(-c3ccccc3)nc2-c2cccc(O)c2)ccn1)Nc1ccc(F)cc1 | -44.3% (active)
3 | CN1C(=O)N(C)C2C1NN=c1s/c(=C\c3ccccn3)c(=O)n12 (centres undefined) | 99.8% (inactive)
4 | Fc1ccc(-c2cc3nc(C(Cl)Cl)nc(-c4cccs4)n3n2)cc1 | -7.41% (active)
5 | COc1ccc([C@H]2c3[nH]c4ccccc4c3C[C@@H]3C(=O)N(C4CCN(Cc5ccccc5)CC4)CC(=O)N23)c(OC)c1 | 94.6% (inactive)
6 | Cn1ccnc1C(=O)/C=C/c1ccc(C(=O)Nc2ccc(NC(=O)CCNC(=O)c3csc(Br)n3)cc2)cc1 | 81.3% (inactive)
7 | Cc1nn(-c2ccccc2)cc1/C=N/Nc1nc(Nc2ccccc2)nc(Nc2ccc(S(N)(=O)=O)cc2)n1 | 10.7% (inactive)
8 | COCCC[C@H]1O[C@@](O)([C@H](C)[C@@H]2CC(OC)C(O)/C=C(C)/C=C(C)/C=C(\C)C(OC3O[C@@H](C)[C@H](O)C(O)[C@@H]3O)C(C)/C=C(C)/C=C(OC)/C=C(\C)C(=O)O2)C(OC)C(O)[C@]1(C)O[C@H]1C[C@@H](O)[C@H](O[C@H]2C[C@](C)(O)[C@H](O)C(C)O2)C(C)O1 (some centres undefined) | 24.8% (inactive)
9 | COc1ccc(N2C(=O)c3cc(OC)c(OC)cc3NC2SCc2ccccc2)cc1 (centres undefined) | 103% (inactive)
10 | Cc1cc2nc(C(Cl)Cl)nc(-c3ccco3)n2n1 | 20.3% (inactive)
11 | COc1ccc(S(=O)(=O)NCCCNc2nccc(-n3cnc4ccccc43)n2)cc1 | 90.5% (inactive)
12 | O=C(NCCCNc1cc(-c2cn(-c3ccccc3)nc2-c2cccc(O)c2)ccn1)Nc1cc(C(F)(F)F)cc(C(F)(F)F)c1 | 45.3% (inactive)
13 | Cc1ccc(NC(=O)c2ccc(CN3CCN(C)CC3)c(I)c2)cc1Oc1ccc(-c2[nH]nc3ncnc(N)c23)cc1 | 78.4% (inactive)
14 | Cc1ccc(-n2cc(/C=C/C(=O)c3ccc(S(C)(=O)=O)cc3)c(-c3ccc(S(C)(=O)=O)cc3)n2)cc1 | 97.2% (inactive)
15 | COc1cc(/C=C/C(=O)c2ccc(NC(=O)CSc3nnc(-c4ccc5nc(-c6ccccc6)[nH]c5c4)o3)cc2)cc(OC)c1OC | 105% (inactive)
16 | O=c1oc2ccc(-c3ccc(F)cc3F)cc2c(=O)n1-c1cccc(C(F)(F)F)c1 | -17.3% (active)
17 | C#CCOc1ccccc1C(Nc1ccccc1)c1nnnn1C1CCCCC1 (centres undefined) | 88.5% (inactive)
18 | NCCN1CCN(c2nc(-c3ccccc3)nc3nc(-c4ccccc4)oc23)CC1 | -83.6% (active)
19 | CN1C(=O)N(C)C2Nn3c(s/c(=C\c4ccccn4)c3=O)=NC21 (centres undefined) | 104% (inactive)
20 | CNC(=O)c1cc(N2CCc3cc(NC(=O)Nc4ccc(Cl)c(Cl)c4)ccc32)ccn1 | 71.9% (inactive)
21 | NS(=O)(=O)c1ccc(-n2cc(CC=O)nn2)cc1 | 98.6% (inactive)
22 | COc1ccc(N)cc1C(=O)Nc1cccc(-c2cc(=O)c3c(OC)c(OC)c(OC)cc3o2)c1 | 63.8% (inactive)
23 | O=C(CSc1nnc(-c2ccc(Cl)cc2)n1-c1ccccc1)Nc1ccc(F)cc1 | 65.5% (inactive)
24 | O=C(c1cccc(F)c1)n1ccc2cc(NC(=S)Nc3cccnc3)ccc21 | 97.3% (inactive)
25 | O=C(O)c1ccc(-n2cc(CNc3ccc(Cl)cc3)c(-c3ccc(F)cc3)n2)cc1 | 87.6% (inactive)
26 | CCC(CC)N1C(=O)/C(=c2\sc3n(c2=O)C2C(NN=3)N(CC)C(=O)N2CC)c2ccccc21 (centres undefined) | 7.59% (active)

Each compound was assayed on SF-539 CNS in the same assay as above. Conditions: 10 µM unless noted.

Row | Structure (SMILES) | growth
27 | COc1ccc(-c2nn(-c3ccccc3)cc2/C=C/C(=O)c2ccc(NC(=O)CCCCCCC(=O)NO)cc2)cc1 | 105% (inactive)
28 | O=C(NCCCNc1cc(-c2cn(-c3ccccc3)nc2-c2cccc(O)c2)ccn1)Nc1cccc(C(F)(F)F)c1 | 27.5% (inactive)
29 | Cc1[nH]nc2ccc(-c3nc4cnc(N5CCN(C)CC5)cn4c3Nc3ccc(F)cc3Br)cc12 | -54.9% (active)
30 | O=C(/C=C/c1cccc(O)c1)c1ccc(O)cc1 | 43.3% (inactive)
31 | C#Cc1ccc(NC(=O)c2ccc(/C=C/C(=O)c3nccn3C)cc2)c(F)c1 | -22.5% (active)
32 | O=C(Nc1ccc(F)cc1)c1cc(-c2ccc(F)cc2F)ccc1O | 15.6% (inactive)
33 | Oc1ccc(CSc2nnc(-c3ccc(Oc4ccccc4)cc3)o2)c2cccnc12 | 31.6% (inactive)
34 | Cc1ccc(NC(=O)c2ccc(CN3CCN(C)CC3)c(C(F)(F)F)c2)cc1Oc1ccc(-c2[nH]nc3ncnc(N)c23)cc1 | 60.2% (inactive)
35 | N#Cc1c(NC(=O)c2ccccc2C(F)(F)F)sc2c1CCC(=O)C2 | -28.9% (active)
36 | CCN(CC)c1ccc2cc(C(=O)NCCOCCOCCOCCn3cc(CCC(=O)Nc4ccc(C(=O)c5ccc(NC(=O)OC(C)(C)C)cc5)cc4)nn3)c(=O)oc2c1 | 79.5% (inactive)
37 | CS(=O)(=O)c1ccc(-c2nn(-c3ccccc3)cc2/C=N/NC(=O)c2ccncc2)cc1 | 101% (inactive)
38 | Cc1ccc(S(=O)(=O)N/N=C/c2cn(-c3ccc(F)cc3)nc2-c2ccc(S(C)(=O)=O)cc2)cc1 | 97.7% (inactive)
39 | CS(=O)(=O)c1ccc(-c2nn(-c3ccccc3)cc2/C=C/C(=O)c2ccc(Br)cc2)cc1 | 102% (inactive)
40 | O=C(NCCCNc1cc(-c2cn(-c3ccccc3)nc2-c2cccc(O)c2)ccn1)Nc1ccc(F)cc1 | 6.41% (active)
41 | CN1C(=O)N(C)C2C1NN=c1s/c(=C\c3ccccn3)c(=O)n12 (centres undefined) | 96.3% (inactive)
42 | Fc1ccc(-c2cc3nc(C(Cl)Cl)nc(-c4cccs4)n3n2)cc1 | -2.29% (active)
43 | COc1ccc([C@H]2c3[nH]c4ccccc4c3C[C@@H]3C(=O)N(C4CCN(Cc5ccccc5)CC4)CC(=O)N23)c(OC)c1 | 81.7% (inactive)
44 | Cn1ccnc1C(=O)/C=C/c1ccc(C(=O)Nc2ccc(NC(=O)CCNC(=O)c3csc(Br)n3)cc2)cc1 | 7.51% (active)
45 | Cc1nn(-c2ccccc2)cc1/C=N/Nc1nc(Nc2ccccc2)nc(Nc2ccc(S(N)(=O)=O)cc2)n1 | -71.1% (active)

Row | Structure (SMILES) | growth
46 | COCCC[C@H]1O[C@@](O)([C@H](C)[C@@H]2CC(OC)C(O)/C=C(C)/C=C(C)/C=C(\C)C(OC3O[C@@H](C)[C@H](O)C(O)[C@@H]3O)C(C)/C=C(C)/C=C(OC)/C=C(\C)C(=O)O2)C(OC)C(O)[C@]1(C)O[C@H]1C[C@@H](O)[C@H](O[C@H]2C[C@](C)(O)[C@H](O)C(C)O2)C(C)O1 (some centres undefined) | 79.2% (inactive)
47 | COc1ccc(N2C(=O)c3cc(OC)c(OC)cc3NC2SCc2ccccc2)cc1 (centres undefined) | 94.3% (inactive)
48 | Cc1cc2nc(C(Cl)Cl)nc(-c3ccco3)n2n1 | 66.1% (inactive)
49 | COc1ccc(S(=O)(=O)NCCCNc2nccc(-n3cnc4ccccc43)n2)cc1 | 83.9% (inactive)
50 | O=C(NCCCNc1cc(-c2cn(-c3ccccc3)nc2-c2cccc(O)c2)ccn1)Nc1cc(C(F)(F)F)cc(C(F)(F)F)c1 | 74.9% (inactive)
51 | Cc1ccc(NC(=O)c2ccc(CN3CCN(C)CC3)c(I)c2)cc1Oc1ccc(-c2[nH]nc3ncnc(N)c23)cc1 | 67.5% (inactive)
52 | Cc1ccc(-n2cc(/C=C/C(=O)c3ccc(S(C)(=O)=O)cc3)c(-c3ccc(S(C)(=O)=O)cc3)n2)cc1 | 88.8% (inactive)
53 | COc1cc(/C=C/C(=O)c2ccc(NC(=O)CSc3nnc(-c4ccc5nc(-c6ccccc6)[nH]c5c4)o3)cc2)cc(OC)c1OC | 82.5% (inactive)
54 | O=c1oc2ccc(-c3ccc(F)cc3F)cc2c(=O)n1-c1cccc(C(F)(F)F)c1 | 11.6% (inactive)
55 | C#CCOc1ccccc1C(Nc1ccccc1)c1nnnn1C1CCCCC1 (centres undefined) | 101% (inactive)
56 | NCCN1CCN(c2nc(-c3ccccc3)nc3nc(-c4ccccc4)oc23)CC1 | -87.6% (active)
57 | CN1C(=O)N(C)C2Nn3c(s/c(=C\c4ccccn4)c3=O)=NC21 (centres undefined) | 101% (inactive)
58 | CNC(=O)c1cc(N2CCc3cc(NC(=O)Nc4ccc(Cl)c(Cl)c4)ccc32)ccn1 | 55.7% (inactive)
59 | NS(=O)(=O)c1ccc(-n2cc(CC=O)nn2)cc1 | 99% (inactive)
60 | COc1ccc(N)cc1C(=O)Nc1cccc(-c2cc(=O)c3c(OC)c(OC)c(OC)cc3o2)c1 | 64.4% (inactive)
61 | O=C(CSc1nnc(-c2ccc(Cl)cc2)n1-c1ccccc1)Nc1ccc(F)cc1 | 60% (inactive)
62 | O=C(c1cccc(F)c1)n1ccc2cc(NC(=S)Nc3cccnc3)ccc21 | 99.8% (inactive)
63 | O=C(O)c1ccc(-n2cc(CNc3ccc(Cl)cc3)c(-c3ccc(F)cc3)n2)cc1 | 98.1% (inactive)
64 | CCC(CC)N1C(=O)/C(=c2\sc3n(c2=O)C2C(NN=3)N(CC)C(=O)N2CC)c2ccccc21 (centres undefined) | 3.34% (active)
